# According to PubChem BioAssay AID651629 (Sanford-Burnham Center for Chemical Genomics, 2012):
# The list shows a part of the results. Unmarked numbers belong to inactive results. Active and inactive are the calls of the source.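 Rule for the calls: active = mean inhibition across replicates of 40% or more; inactive = mean inhibition below 40%.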
# Assay: TAG lipid buildup inhibition in H9c2 – cell-based, single concentration, Nile Red fluorescence, confirmation (AID 651629);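 note: plate controls were DMSO only wells for no effect and Triacsin C treated wells for full effect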
# Settings: H9c2 lipid accumulation, at 12.5 µM, hits give high values, cells loaded with 200 µM oleic acid
row,Structure (SMILES),inhibition
1,CN(C)C(=O)c1cccc(-c2cnc3c(NC=O)cc(-c4ccc(C(=O)N5CCOCC5)cc4)cn23)c1,58% (active)
2,O=C(Nc1ccc(-c2csc(Nc3cccc(C(F)(F)F)c3)n2)cc1)c1cccc(C(F)(F)F)c1,66% (active)
3,COc1cc(NC(=O)c2cncc(-c3ccc(C#N)cc3)c2)cc(C(=O)Nc2cccc(C(F)(F)F)c2)c1,39.1%
4,Cc1onc(NC(=O)c2ccc([N+](=O)[O-])o2)c1Br,46% (active)
5,CCCC(=O)Nc1nc2ccc(NC(=O)c3c(F)c(F)c(OC)c(F)c3F)cc2s1,69% (active)
6,Cc1ccccc1OCC(=O)Nc1ccc(N2CCN(C(=O)C(C)C)CC2)c(Cl)c1,7.1%
7,COc1ccc(Nc2cc(=O)oc3ccccc23)cc1,50.6% (active)
8,CN(C)CCNC(=O)c1cccc(-c2cnc3c(NC=O)cc(-c4cccc(C(F)(F)F)c4)cn23)c1,50.4% (active)
9,COc1ccc2sc(-c3ccc(S(C)(=O)=O)cc3)c(C#Cc3cncn3C)c2c1,74.2% (active)
10,CCOC(=O)N1CCN(C(=O)c2ccccc2N(Cc2ccccc2)S(=O)(=O)c2ccc(OC)cc2)CC1,64.1% (active)
11,O=C1c2ccccc2C(=O)c2c1cccc2N1CCN(C/C=C/c2ccccc2)CC1,64% (active)
12,O=C(Nc1cc2c3c(c1)C1CCCC1CN3CC1CCCC21)c1ccc([N+](=O)[O-])cc1 (stereo unspecified),56.6% (active)
13,COc1ccccc1NC1=NC(c2ccc(Cl)cc2)N=C(N)N1 (stereo unspecified),74.9% (active)
14,O=C(CSc1nc2ccc(Nc3nc(N4CCOCC4)nc(N4CCOCC4)n3)cc2s1)NCc1ccco1,65.5% (active)
15,Cc1cc(NC(=O)CSc2nc(C(C)C)nc3sc4c(c23)CCC(C)C4)no1 (stereo unspecified),51.7% (active)
16,CCCCN1C(=O)/C(=C/C=C2/C=Cc3ccccc3N2CC)SC1=S,127% (active)
17,O=C(Nc1nc(-c2ccncc2)cs1)C1COc2ccccc2O1 (stereo unspecified),31.4%
18,Cc1cc(N/N=C\c2ccc(Br)cc2)nc(-n2nc(C)cc2C)n1,58.6% (active)
19,COc1ccc2sc(-c3ccc(N(C)C)cc3)c(C#CCO)c2c1,85.7% (active)
20,CC(=O)c1ccc(Oc2cc(C)nc(-n3nc(C)cc3C)n2)cc1,63.2% (active)
21,O=C(Cc1cccc2ccccc12)Nc1ccc2oc(-c3ccccc3)nc2c1,25.7%
22,COc1ccc(S(=O)(=O)N2CCc3ccccc32)cc1C(=O)Nc1cc(S(C)(=O)=O)ccc1Cl,16.4%
23,COC(=O)c1ccc(NCc2cc(O)ccc2O)cc1,29.9%
24,CCCOC(=O)c1[nH]c2c(c1C)C(=O)CC(c1cccs1)C2 (stereo unspecified),35.2%
25,Cc1ccc(/C=N/NC(=S)Nc2cccc(S(=O)(=O)N(C)C)c2)o1,20.8%
26,CC1(C(=O)NCc2ccco2)Cc2c(-c3ccc4c(c3)OCO4)ccnc2O1 (stereo unspecified),61.9% (active)
